From PubChem BioAssay (Tox21) come the findings set out here.

Unmarked numbers belong to inactive results. Results filed as inconclusive are left out. Calls of active or inactive are those of the source. Unless noted, calls follow the shape of the dose curve; as a rule, active = well fitted curve in the direction sought with a large enough effect in the repeat runs; inconclusive = weak or mixed curves; inactive = no such curve, though single readings can be large; an effect the other way counts as inactive or inconclusive.

Experiment [1] concerns the target Luciferin 4-monooxygenase (Photinus pyralis) (UniProt P08659). The experiment in a line: qHTS assay to identify small molecule inhibitors of firefly luciferase (AID 1224835). Also: nearly all actives have a fitted effect of over 25% in size. An outline of the steps:
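Inhibition of purified Photinus luciferase is measured by luminescence. Substrate levels (D-luciferin, ATP) sit at their KM values. Each compound is tested in a concentration series.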
A general note: In qHTS, concentration-response curves come from the screen itself.

The nature of experiment [2]: qHTS assay to identify small molecule agonists of the constitutive androstane receptor (CAR) signaling pathway - cell viability counter screen (AID 1224836). Also: nearly all actives have a fitted effect of over 45% in size. In outline: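 Multiplexed viability check: HepG2-CYP2B6-hCAR cells, 15-point compound dosing, 0.75 uM PK11195 final, 23 h at 37 C, CellTiter-Fluor fluorescence.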
The nature of experiment [3]: qHTS assay to identify small molecule antagonists of the constitutive androstane receptor (CAR) signaling pathway - cell viability counter screen (AID 1224837). Also: nearly all actives have a fitted effect of over 45% in size. In outline:
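HepG2 cells stably expressing hCAR and a CYP2B6-2.2kb reporter were plated and pre-incubated 4 hr at 37 C/5% CO2, then given compounds at 15 concentrations plus 50 nM CITCO (final). After 23 hr, viability was read by CellTiter-Fluor fluorescence.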

Experiment [4] has as its target Nuclear receptor subfamily 1 group I member 3 (Homo sapiens) (UniProt Q14994). Kind of experiment: qHTS assay to identify small molecule antagonists of the constitutive androstane receptor (CAR) signaling pathway (AID 1224838). Also: nearly all actives have a fitted effect of over 40% in size. An outline of the steps: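 HepG2 cells stably co-transfected with hCAR and a CYP2B6-2.2kb luciferase reporter were seeded 4 h before compound addition at 15 concentrations. Cells were stimulated with 50 nM CITCO (final) for 24 h at 37 C; luciferase luminescence was then read.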

Experiment [5] shares this target. The experiment in a line: qHTS assay to identify small molecule agonists of the constitutive androstane receptor (CAR) signaling pathway (AID 1224839). Also: nearly all actives have a fitted effect of over 15% in size. An outline of the steps:
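Using human hepatoma HepG2 cells engineered with hCAR and a CYP2B6-2.2kb reporter, 15-concentration compound series were incubated 24 h alongside PK11195 at 0.75 uM final, with luminescence quantified afterwards.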

The nature of experiment [6]: qHTS assay to identify small molecule antagonists of the estrogen related receptor signaling pathway with the pleiotropic PPARgamma coactivator (PGC) from Tox21 10K library - cell viability counter screen (AID 1224840; active = well fitted cell-killing curve with a large enough effect in the repeat runs, not every such curve was filed as active; also: nearly all actives have a fitted effect of over 40% in size). In outline: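 PGC/ERR cells were seeded at 2,000 cells/well and left 6 hours at 37 C/5% CO2 before pin-tool addition of compounds in DMSO. After 17.5 hours at 37 C, CellTiter-Fluor was added and fluorescence read 30 minutes later.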

Experiment [7] in a line: qHTS assay to identify small molecule antagonists of the estrogen related receptor signaling pathway with the pleiotropic PPARgamma coactivator (PGC) from Tox21 10K library (AID 1224841; call rule not given here; also: actives are mostly falling curves and most rising ones were filed inactive; nearly all actives have a fitted effect of over 50% in size). In outline:
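PGC/ERR reporter cells were seeded at 2,000 cells/well and held 6 hours at 37 C/5% CO2 before pin-tool addition of compounds in DMSO. After 18 hours at 37 C, One-Glo was added and luminescence read after 30 minutes at room temperature.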

Experiment [8] in a line: qHTS assay to identify small molecule agonists of the estrogen related receptor signaling pathway with the pleiotropic PPARgamma coactivator (PGC) from Tox21 10K library (AID 1224842). Also: nearly all actives have a fitted effect of over 15% in size. An outline of the steps: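 Luminescence from One-Glo (30 min, room temperature) measured after PGC/ERR cells had 18 h at 37 C with pinned compound (23 nL in DMSO). Cells had been seeded at 2,000 per well and pre-incubated 6 h.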

Experiment [9] concerns the target Thyrotropin receptor (Homo sapiens) (UniProt P16473). Kind of experiment: qHTS assay to identify small molecule agonists of the thyroid stimulating hormone receptor (TSHR) signaling pathway (AID 1224843; calls by dose curve; also: nearly all actives have a fitted effect of over 45% in size). An outline of the steps:
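Screening of the Tox21 10K collection used HEK293 cells engineered with TSHR at 800 cells per well. After a 30-min room-temperature compound exposure, HTRF cAMP reagents were added and fluorescence recorded 1 h later.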

Experiment [10] is described as follows: qHTS assay to identify small molecule agonists of the hypoxia (HIF-1) signaling pathway - cell viability counter screen (AID 1224844; calls by dose curve; also: nearly all actives have a fitted effect of over 50% in size). An outline of the steps: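 HRE-bla ME-180 cells in medium with 0.5% dialyzed FBS were preincubated 5 hrs at 37C, exposed to compounds for 17 hrs, then viability was read as CellTiter-Glo luminescence after 30 min at room temperature, in the reporter wells.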

Experiment [11] can be described thus: qHTS assay to identify small molecule agonists of H2AX (AID 1224845; active = well fitted activation curve with a large enough effect in the signal ratio in the repeat runs, not every such curve was filed as active; the % refers to the signal ratio). An outline of the steps:
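Phospho-H2AX Ser139 measured by HTRF (ex 320 nm; em 665 and 620 nm) after 24 hr antibody incubation. Compounds, 15 concentrations, 0.76% DMSO, were applied to CHO-K1 cells for 3hr at 37C before lysis.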

Experiment [12] in a line: qHTS assay to identify small molecule agonists of the hypoxia (HIF-1) signaling pathway (AID 1224846; active = well fitted activation curve with a large enough effect in the signal ratio in the repeat runs, not every such curve was filed as active; the % refers to the signal ratio). In outline:
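HRE-bla ME-180 cells (beta-lactamase reporter under hypoxia response element) were plated at 2,000 cells/well in medium with 0.5% dialyzed FBS, rested 5 hrs, then given compounds in DMSO for 17 hrs at 37C, 5% CO2. Reporter induction was read with CCF4-AM FRET substrate.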

Experiment [13] is described as follows: qHTS assay to identify small molecule agonists of H2AX - cell viability counter screen (AID 1224847; calls by dose curve;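 also: wild-type CHO-K1 cells; top concentration of the series differs between compounds; nearly all actives have a fitted effect of over 30% in size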). An outline of the steps:
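After overnight plating of 1000 CHO-K1 cells per well, a 15-concentration compound series was applied for 3 hr at 37C. Luminescence from CellTiter-Glo, read following 30 min at room temperature, reflected cell viability.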

A short description of experiment [14]: qHTS assay to identify small molecule antagonists of the estrogen related receptor (ERR) signaling pathway from Tox21 library (AID 1224848). Also: nearly all actives have a fitted effect of over 50% in size. In outline:
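Antagonist-mode screen of the Tox21 10K library in an NTP-provided ERR reporter cell line; 18 h compound exposure at 37 C, luminescence measured with ONE-Glo.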

The nature of experiment [15]: qHTS assay to identify small molecule agonists of the estrogen related receptor (ERR) signaling pathway from Tox21 library (AID 1224849; calls by dose curve; also: nearly all actives have a fitted effect of over 15% in size). The note with it: ERR reporter cell line, ONE-Glo luciferase, 18 h; at 92.4 µM (top of the series) unless noted. In outline:
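ERR reporter cell line (NTP) seeded, rested 6 h at 37 C/5% CO2, then pinned with Tox21 compounds in DMSO. After 18 h at 37 C, ONE-Glo luciferase luminescence was read following 30 min at room temperature.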

Experiment [16] in a line: qHTS RealTime-Glo MT Cell Viability Assay in HepG2 cells - 24 hour (AID 1224867). Also: nearly all actives have a fitted effect of over 50% in size. In outline:
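qHTS, HepG2, 600 cells/well, RealTime-Glo (NanoLuc + prosubstrate) added with cells; 5 h preincubation; DMSO compound addition; 37 C; luminescence at 0/8/16/24/32/40 h.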

Experiment [17] can be described thus: qHTS RealTime-Glo MT Cell Viability Assay in HEK293 cells - 32 hour (AID 1224868). In outline:
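Assay medium contained NanoLuc luciferase plus cell-permeant prosubstrate, added with HEK293 cells at 600 cells/well. After 5 h at 37 C/5% CO2 compounds were added; plates stayed at 37 C for 40 h with serial luminescence reads.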

The nature of experiment [18]: A CellTox Green Cytotoxicity Assay to monitor cytotoxicity in HEK293 cells - 0 hour (AID 1224869). Also: nearly all actives have a fitted effect of over 50% in size. In outline: (§1)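 HEK293 cells premixed with CellTox Green dye were seeded at 600 cells/well and left 5 h at 37 C/5% CO2 before pin transfer of 23 nL compound in DMSO. Fluorescence from dye bound to dead-cell DNA was read during 40 h treatment.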
Experiment [19] is described as follows: qHTS RealTime-Glo MT Cell Viability Assay in HepG2 cells - 40 hour (AID 1224870). Also: nearly all actives have a fitted effect of over 50% in size. An outline of the steps:
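Real-time viability: cells seeded at 600 per well together with NanoLuc and cell-permeant prosubstrate, compounds added after 5 h incubation. Luminescence tracked at 0, 8, 16, 24, 32 and 40 h of exposure.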

Experiment [20] in a line: A CellTox Green Cytotoxicity Assay to monitor cytotoxicity in HEK293 cells - 40 hour (AID 1224871). Also: nearly all actives have a fitted effect of over 45% in size. An outline of the steps:
as §1
% is scaled to controls: 0 for no effect and ±100 for the full control effect.

Thyrotropin receptor (Homo sapiens), sequence (P16473 whole entry, looked up): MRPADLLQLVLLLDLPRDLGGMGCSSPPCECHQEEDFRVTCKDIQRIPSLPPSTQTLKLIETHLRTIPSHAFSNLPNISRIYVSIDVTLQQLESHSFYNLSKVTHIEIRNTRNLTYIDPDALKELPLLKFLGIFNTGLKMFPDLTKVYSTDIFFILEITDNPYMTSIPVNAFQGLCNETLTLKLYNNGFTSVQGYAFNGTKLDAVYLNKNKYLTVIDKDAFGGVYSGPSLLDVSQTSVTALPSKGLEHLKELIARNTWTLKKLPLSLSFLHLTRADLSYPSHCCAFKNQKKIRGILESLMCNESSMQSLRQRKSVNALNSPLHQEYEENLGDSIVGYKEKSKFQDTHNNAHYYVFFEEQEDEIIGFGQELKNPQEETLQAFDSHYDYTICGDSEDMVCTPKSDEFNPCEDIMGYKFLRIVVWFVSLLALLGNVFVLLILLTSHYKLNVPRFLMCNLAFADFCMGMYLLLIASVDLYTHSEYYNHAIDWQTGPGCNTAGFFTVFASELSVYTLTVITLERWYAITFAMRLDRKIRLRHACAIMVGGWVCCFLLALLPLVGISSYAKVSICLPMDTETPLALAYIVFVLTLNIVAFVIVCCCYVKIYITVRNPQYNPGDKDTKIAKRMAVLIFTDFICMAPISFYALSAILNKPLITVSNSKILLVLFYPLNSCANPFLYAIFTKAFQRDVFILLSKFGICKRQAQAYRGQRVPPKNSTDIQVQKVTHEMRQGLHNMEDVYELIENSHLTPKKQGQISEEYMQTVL
Nuclear receptor subfamily 1 group I member 3 (Homo sapiens), sequence (Q14994 whole entry, looked up): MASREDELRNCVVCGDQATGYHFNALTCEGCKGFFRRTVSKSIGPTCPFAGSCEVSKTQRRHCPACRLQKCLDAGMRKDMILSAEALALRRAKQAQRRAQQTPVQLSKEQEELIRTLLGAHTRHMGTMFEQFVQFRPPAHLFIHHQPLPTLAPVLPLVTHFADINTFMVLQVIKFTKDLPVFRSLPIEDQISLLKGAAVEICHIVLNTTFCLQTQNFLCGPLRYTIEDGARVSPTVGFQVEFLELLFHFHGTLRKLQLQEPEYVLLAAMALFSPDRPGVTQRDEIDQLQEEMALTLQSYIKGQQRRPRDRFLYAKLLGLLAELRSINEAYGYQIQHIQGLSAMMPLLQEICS
Luciferin 4-monooxygenase (Photinus pyralis), sequence (P08659 whole entry, looked up): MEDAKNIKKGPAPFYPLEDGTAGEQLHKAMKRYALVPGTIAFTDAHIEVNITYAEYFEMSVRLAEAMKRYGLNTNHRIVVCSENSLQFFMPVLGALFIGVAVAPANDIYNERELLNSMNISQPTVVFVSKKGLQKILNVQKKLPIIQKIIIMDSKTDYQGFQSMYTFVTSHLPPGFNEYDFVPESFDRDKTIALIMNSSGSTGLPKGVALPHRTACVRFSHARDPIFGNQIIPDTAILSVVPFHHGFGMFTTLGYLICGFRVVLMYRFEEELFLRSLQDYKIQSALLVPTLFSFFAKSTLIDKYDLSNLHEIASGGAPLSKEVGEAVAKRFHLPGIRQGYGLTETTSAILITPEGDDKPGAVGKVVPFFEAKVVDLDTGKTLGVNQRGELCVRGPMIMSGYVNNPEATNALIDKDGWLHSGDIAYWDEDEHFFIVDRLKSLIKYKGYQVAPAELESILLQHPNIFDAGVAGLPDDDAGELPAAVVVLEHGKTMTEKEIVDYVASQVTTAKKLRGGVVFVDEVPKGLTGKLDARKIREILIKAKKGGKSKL

For `O=c1cccc[nH]1`, the Potency entry in experiment [1], in experiment [2], in experiment [3], in experiment [4], in experiment [5] and in experiment [6] was “inactive” each time. Further, the Potency result in experiment [7], in [8], in experiment [9], in experiment [10], in experiment [11] and in [13] was “inactive” in each case. The Potency entry in experiment [14], in [16], in experiment [17], in experiment [18], in [19] and in experiment [20] was “inactive” in each case. For the same compound, the call in experiment [12] was inactive. Besides, in experiment [15], the activity change, positive = activation is 0.143%.

In the case of `COC(=O)NCCC[Si](OC)(OC)OC`, the Potency entry in [1], in experiment [2], in experiment [3], in [4], in [5] and in experiment [6] was “inactive” in each case. Also, the Potency result in [7], in experiment [8], in experiment [9], in experiment [14], in experiment [16] and in experiment [17] was “inactive” throughout. Besides, the Potency result in experiment [18] is “inactive”. Besides, the activity change, positive = activation in [15] was -7.77%.

Take `CC(C)=CCCC(C)O` (centres undefined): the Potency result in experiment [1], in experiment [2], in experiment [3], in experiment [4], in experiment [5] and in experiment [6] was “inactive” in each case. Further, the Potency entry in experiment [7], in [8], in experiment [9], in [10], in experiment [11] and in [13] was “inactive” each time. In addition, the Potency entry in experiment [14], in [16], in experiment [17], in [18], in experiment [19] and in experiment [20] was “inactive” throughout. The call in experiment [12] was inactive. Moreover, in experiment [15], the activity change, positive = activation is 0.538%.

Take `C(=C/c1ccccc1)/c1ccccc1`: the Potency entry in [1], in [2], in [3], in experiment [4], in [5] and in experiment [6] was “inactive” in each case. The Potency result in [7], in experiment [8], in experiment [9], in [10], in experiment [11] and in experiment [13] was “inactive” in each case. Besides, the Potency entry in [14], in experiment [16], in [17], in [18] and in experiment [19] was “inactive” throughout. Further, the call in experiment [12] was inactive. Besides, the activity change, positive = activation in experiment [15] is 2.16%.

As to `C=CC/C=C/C/C=C/C/C=C/C`, the Potency result in experiment [1], in [2], in experiment [3], in [4], in experiment [5] and in [6] was “inactive” each time. In addition, the Potency result in experiment [7], in experiment [8], in [9], in [10], in experiment [11] and in experiment [13] was “inactive” throughout. Also, the Potency entry in experiment [14], in [16], in [17], in experiment [18], in [19] and in [20] was “inactive” each time. The call in experiment [12] was inactive. The activity change, positive = activation in [15] is 3.56%.

On to `C=CC(=O)OCCC#N`, for which the Potency entry in [1], in [2], in experiment [3], in experiment [4], in [5] and in experiment [6] was “inactive” each time. The Potency entry in [7], in experiment [9], in experiment [10], in experiment [14], in experiment [16] and in experiment [18] was “inactive” each time. The Potency entry in experiment [19] is “inactive”. Also, the result in [12] was inactive. Besides, in experiment [15], the activity change, positive = activation was 47% (active).

Turning to `CCc1ccc(C)nc1`, the Potency result in [1], in experiment [2], in experiment [3], in experiment [4], in experiment [5] and in experiment [6] was “inactive” in each case. Further, the Potency result in [9], in experiment [10], in [11], in experiment [13], in [16] and in experiment [17] was “inactive” in each case. Besides, the Potency result in [18], in experiment [19] and in experiment [20] was “inactive” throughout. Besides, in experiment [12], the outcome was inactive.
